# Results from the supplement of paper PMC4466140.
# Target: AgAbp1
# Experiment: SPOT peptide array binding signal intensity (averaged, normalized) (arbitrary units (background-subtracted, floor 0; scale differs between SH3 domains)); higher = stronger binding of the SH3 domain to the peptide
# Method in brief: (§1)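 The binding signal is the normalized, background-subtracted spot intensity averaged over replicates; its arbitrary units differ between domains. It was obtained by incubating 10 μg/ml GST-fused SH3 domains from four yeast species overnight at 4°C in TBS-based blocking buffer on cellulose membranes with synthetic 15-mer peptides, cysteines replaced by serines, then detecting with anti-GST antibody, HRP anti-mouse secondary and luminol.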
row,Binder,SPOT peptide array binding signal intensity
1,DLPLPDLPPEPPTEL,≤ 0
2,VPPPMQPPPIESSNL,≤ 0

# Target: AgBbc1
# Experiment: as above
# Method in brief: as §1
row,Binder,SPOT peptide array binding signal intensity
1,DLPLPDLPPEPPTEL,≤ 0
2,VPPPMQPPPIESSNL,2.5

# Target: AgBem1-D1
# Experiment: as above
# Method in brief: as §1
row,Binder,SPOT peptide array binding signal intensity
1,DLPLPDLPPEPPTEL,≤ 0
2,VPPPMQPPPIESSNL,238

# Target: AgBzz1-D1
# Experiment: as above
# Method in brief: as §1
row,Binder,SPOT peptide array binding signal intensity
1,DLPLPDLPPEPPTEL,≤ 0
2,VPPPMQPPPIESSNL,≤ 0

# Target: AgBzz1-D2
# Experiment: as above
# Method in brief: as §1
row,Binder,SPOT peptide array binding signal intensity
1,DLPLPDLPPEPPTEL,2
2,VPPPMQPPPIESSNL,≤ 0

# Target: AgCyk3
# Experiment: as above
# Method in brief: as §1
row,Binder,SPOT peptide array binding signal intensity
1,DLPLPDLPPEPPTEL,0.5
2,VPPPMQPPPIESSNL,0.5

# Target: AgFus1
# Experiment: as above
# Method in brief: as §1
row,Binder,SPOT peptide array binding signal intensity
1,DLPLPDLPPEPPTEL,≤ 0
2,VPPPMQPPPIESSNL,159

# Target: AgHof1
# Experiment: as above
# Method in brief: as §1
row,Binder,SPOT peptide array binding signal intensity
1,DLPLPDLPPEPPTEL,54.5
2,VPPPMQPPPIESSNL,0.25

# Target: AgHse1
# Experiment: as above
# Method in brief: as §1
row,Binder,SPOT peptide array binding signal intensity
1,DLPLPDLPPEPPTEL,10.5
2,VPPPMQPPPIESSNL,90

# Target: AgLsb1
# Experiment: as above
# Method in brief: as §1
row,Binder,SPOT peptide array binding signal intensity
1,DLPLPDLPPEPPTEL,≤ 0
2,VPPPMQPPPIESSNL,≤ 0

# Target: AgLsb4
# Experiment: as above
# Method in brief: as §1
row,Binder,SPOT peptide array binding signal intensity
1,DLPLPDLPPEPPTEL,≤ 0
2,VPPPMQPPPIESSNL,≤ 0

# Target: AgMyo5
# Experiment: as above
# Method in brief: as §1
row,Binder,SPOT peptide array binding signal intensity
1,DLPLPDLPPEPPTEL,207
2,VPPPMQPPPIESSNL,102

# Target: AgNbp2
# Experiment: as above
# Method in brief: as §1
row,Binder,SPOT peptide array binding signal intensity
1,DLPLPDLPPEPPTEL,≤ 0
2,VPPPMQPPPIESSNL,98

# Target: AgRvs167
# Experiment: as above
# Method in brief: as §1
row,Binder,SPOT peptide array binding signal intensity
1,DLPLPDLPPEPPTEL,≤ 0
2,VPPPMQPPPIESSNL,≤ 0

# Target: AgSho1
# Experiment: as above
# Method in brief: as §1
row,Binder,SPOT peptide array binding signal intensity
1,DLPLPDLPPEPPTEL,≤ 0
2,VPPPMQPPPIESSNL,67

# Target: AgSla1-D1-D2
# Experiment: as above
# Method in brief: as §1
row,Binder,SPOT peptide array binding signal intensity
1,DLPLPDLPPEPPTEL,2
2,VPPPMQPPPIESSNL,≤ 0

# Target: AgSla1-D3
# Experiment: as above
# Method in brief: as §1
row,Binder,SPOT peptide array binding signal intensity
1,DLPLPDLPPEPPTEL,≤ 0
2,VPPPMQPPPIESSNL,0.75

# Target: CaAbp1-D1
# Experiment: as above
# Method in brief: as §1
row,Binder,SPOT peptide array binding signal intensity
1,DLPLPDLPPEPPTEL,≤ 0
2,VPPPMQPPPIESSNL,≤ 0

# Target: CaAbp1-D2
# Experiment: as above
# Method in brief: as §1
row,Binder,SPOT peptide array binding signal intensity
1,DLPLPDLPPEPPTEL,≤ 0
2,VPPPMQPPPIESSNL,8

# Target: CaBbc1
# Experiment: as above
# Method in brief: as §1
row,Binder,SPOT peptide array binding signal intensity
1,DLPLPDLPPEPPTEL,≤ 0
2,VPPPMQPPPIESSNL,10.5

# Target: CaBem1-D1
# Experiment: as above
# Method in brief: as §1
row,Binder,SPOT peptide array binding signal intensity
1,DLPLPDLPPEPPTEL,≤ 0
2,VPPPMQPPPIESSNL,26

# Target: CaBzz1-D1
# Experiment: as above
# Method in brief: as §1
row,Binder,SPOT peptide array binding signal intensity
1,DLPLPDLPPEPPTEL,≤ 0
2,VPPPMQPPPIESSNL,35

# Target: CaBzz1-D2
# Experiment: as above
# Method in brief: as §1
row,Binder,SPOT peptide array binding signal intensity
1,DLPLPDLPPEPPTEL,≤ 0
2,VPPPMQPPPIESSNL,8.25

# Target: CaCyk3
# Experiment: as above
# Method in brief: as §1
row,Binder,SPOT peptide array binding signal intensity
1,DLPLPDLPPEPPTEL,≤ 0
2,VPPPMQPPPIESSNL,8

# Target: CaFus1
# Experiment: as above
# Method in brief: as §1
row,Binder,SPOT peptide array binding signal intensity
1,DLPLPDLPPEPPTEL,≤ 0
2,VPPPMQPPPIESSNL,740

# Target: CaHof1
# Experiment: as above
# Method in brief: as §1
row,Binder,SPOT peptide array binding signal intensity
1,DLPLPDLPPEPPTEL,2.5
2,VPPPMQPPPIESSNL,≤ 0

# Target: CaHse1
# Experiment: as above
# Method in brief: as §1
row,Binder,SPOT peptide array binding signal intensity
1,DLPLPDLPPEPPTEL,1
2,VPPPMQPPPIESSNL,68

# Target: CaLsb1
# Experiment: as above
# Method in brief: as §1
row,Binder,SPOT peptide array binding signal intensity
1,DLPLPDLPPEPPTEL,0.5
2,VPPPMQPPPIESSNL,0.5

# Target: CaLsb4
# Experiment: as above
# Method in brief: as §1
row,Binder,SPOT peptide array binding signal intensity
1,DLPLPDLPPEPPTEL,≤ 0
2,VPPPMQPPPIESSNL,388

# Target: CaMyo5
# Experiment: as above
# Method in brief: as §1
row,Binder,SPOT peptide array binding signal intensity
1,DLPLPDLPPEPPTEL,0.75
2,VPPPMQPPPIESSNL,142

# Target: CaNbp2
# Experiment: as above
# Method in brief: as §1
row,Binder,SPOT peptide array binding signal intensity
1,DLPLPDLPPEPPTEL,≤ 0

# Target: CaRvs167
# Experiment: as above
# Method in brief: as §1
row,Binder,SPOT peptide array binding signal intensity
1,DLPLPDLPPEPPTEL,0.333

# Target: CaRvs167-3
# Experiment: as above
# Method in brief: as §1
row,Binder,SPOT peptide array binding signal intensity
1,DLPLPDLPPEPPTEL,2.5

# Target: CaSho1
# Experiment: as above
# Method in brief: as §1
row,Binder,SPOT peptide array binding signal intensity
1,DLPLPDLPPEPPTEL,9.5

# Target: CaSla1-D1-D2
# Experiment: as above
# Method in brief: as §1
row,Binder,SPOT peptide array binding signal intensity
1,DLPLPDLPPEPPTEL,≤ 0

# Target: CaSla1-D3
# Experiment: as above
# Method in brief: as §1
row,Binder,SPOT peptide array binding signal intensity
1,DLPLPDLPPEPPTEL,≤ 0

# Target: ScAbp1
# Experiment: as above
# Method in brief: as §1
row,Binder,SPOT peptide array binding signal intensity
1,DLPLPDLPPEPPTEL,4

# Target: ScBbc1
# Experiment: as above
# Method in brief: as §1
row,Binder,SPOT peptide array binding signal intensity
1,DLPLPDLPPEPPTEL,2.75

# Target: ScBem1-D1
# Experiment: as above
# Method in brief: as §1
row,Binder,SPOT peptide array binding signal intensity
1,DLPLPDLPPEPPTEL,≤ 0

# Target: ScBzz1-D1
# Experiment: as above
# Method in brief: as §1
row,Binder,SPOT peptide array binding signal intensity
1,DLPLPDLPPEPPTEL,2

# Target: ScBzz1-D2
# Experiment: as above
# Method in brief: as §1
row,Binder,SPOT peptide array binding signal intensity
1,DLPLPDLPPEPPTEL,2

# Target: ScCyk3
# Experiment: as above
# Method in brief: as §1
row,Binder,SPOT peptide array binding signal intensity
1,DLPLPDLPPEPPTEL,2

# Target: ScFus1
# Experiment: as above
# Method in brief: as §1
row,Binder,SPOT peptide array binding signal intensity
1,DLPLPDLPPEPPTEL,≤ 0

# Target: ScHof1
# Experiment: as above
# Method in brief: as §1
row,Binder,SPOT peptide array binding signal intensity
1,DLPLPDLPPEPPTEL,206

# Target: ScHse1
# Experiment: as above
# Method in brief: as §1
row,Binder,SPOT peptide array binding signal intensity
1,DLPLPDLPPEPPTEL,≤ 0

# Target: ScLsb1
# Experiment: as above
# Method in brief: as §1
row,Binder,SPOT peptide array binding signal intensity
1,DLPLPDLPPEPPTEL,≤ 0

# Target: ScLsb2
# Experiment: as above
# Method in brief: as §1
row,Binder,SPOT peptide array binding signal intensity
1,DLPLPDLPPEPPTEL,≤ 0

# Target: ScLsb3
# Experiment: as above
# Method in brief: as §1
row,Binder,SPOT peptide array binding signal intensity
1,DLPLPDLPPEPPTEL,≤ 0

# Target: ScLsb4
# Experiment: as above
# Method in brief: as §1
row,Binder,SPOT peptide array binding signal intensity
1,DLPLPDLPPEPPTEL,≤ 0

# Target: ScMyo3
# Experiment: as above
# Method in brief: as §1
row,Binder,SPOT peptide array binding signal intensity
1,DLPLPDLPPEPPTEL,384

# Target: ScMyo5
# Experiment: as above
# Method in brief: as §1
row,Binder,SPOT peptide array binding signal intensity
1,DLPLPDLPPEPPTEL,646

# Target: ScNbp2
# Experiment: as above
# Method in brief: as §1
row,Binder,SPOT peptide array binding signal intensity
1,DLPLPDLPPEPPTEL,≤ 0

# Target: ScPex13
# Experiment: as above
# Method in brief: as §1
row,Binder,SPOT peptide array binding signal intensity
1,DLPLPDLPPEPPTEL,≤ 0

# Target: ScRvs167
# Experiment: as above
# Method in brief: as §1
row,Binder,SPOT peptide array binding signal intensity
1,DLPLPDLPPEPPTEL,≤ 0

# Target: ScSho1
# Experiment: as above
# Method in brief: as §1
row,Binder,SPOT peptide array binding signal intensity
1,DLPLPDLPPEPPTEL,≤ 0

# Target: ScSla1-D1-D2
# Experiment: as above
# Method in brief: as §1
row,Binder,SPOT peptide array binding signal intensity
1,DLPLPDLPPEPPTEL,≤ 0

# Target: ScSla1-D3
# Experiment: as above
# Method in brief: as §1
row,Binder,SPOT peptide array binding signal intensity
1,DLPLPDLPPEPPTEL,≤ 0

# Target: SpAbp1-D1
# Experiment: as above
# Method in brief: as §1
row,Binder,SPOT peptide array binding signal intensity
1,DLPLPDLPPEPPTEL,≤ 0

# Target: SpBbc1
# Experiment: as above
# Method in brief: as §1
row,Binder,SPOT peptide array binding signal intensity
1,DLPLPDLPPEPPTEL,≤ 0

# Target: SpBzz1-D1
# Experiment: as above
# Method in brief: as §1
row,Binder,SPOT peptide array binding signal intensity
1,DLPLPDLPPEPPTEL,≤ 0

# Target: SpBzz1-D2
# Experiment: as above
# Method in brief: as §1
row,Binder,SPOT peptide array binding signal intensity
1,DLPLPDLPPEPPTEL,≤ 0

# Target: SpCyk3
# Experiment: as above
# Method in brief: as §1
row,Binder,SPOT peptide array binding signal intensity
1,DLPLPDLPPEPPTEL,≤ 0

# Target: SpHof1
# Experiment: as above
# Method in brief: as §1
row,Binder,SPOT peptide array binding signal intensity
1,DLPLPDLPPEPPTEL,≤ 0

# Target: SpHof1-2
# Experiment: as above
# Method in brief: as §1
row,Binder,SPOT peptide array binding signal intensity
1,DLPLPDLPPEPPTEL,3

# Target: SpHof1-3
# Experiment: as above
# Method in brief: as §1
row,Binder,SPOT peptide array binding signal intensity
1,DLPLPDLPPEPPTEL,0.5

# Target: SpHse1
# Experiment: as above
# Method in brief: as §1
row,Binder,SPOT peptide array binding signal intensity
1,DLPLPDLPPEPPTEL,≤ 0

# Target: SpLsb1
# Experiment: as above
# Method in brief: as §1
row,Binder,SPOT peptide array binding signal intensity
1,DLPLPDLPPEPPTEL,≤ 0

# Target: SpLsb4
# Experiment: as above
# Method in brief: as §1
row,Binder,SPOT peptide array binding signal intensity
1,DLPLPDLPPEPPTEL,≤ 0

# Target: SpMyo1
# Experiment: as above
# Method in brief: as §1
row,Binder,SPOT peptide array binding signal intensity
1,DLPLPDLPPEPPTEL,328

# Target: SpNbp2
# Experiment: as above
# Method in brief: as §1
row,Binder,SPOT peptide array binding signal intensity
1,DLPLPDLPPEPPTEL,≤ 0

# Target: SpPex13
# Experiment: as above
# Method in brief: as §1
row,Binder,SPOT peptide array binding signal intensity
1,DLPLPDLPPEPPTEL,≤ 0

# Target: SpRvs167
# Experiment: as above
# Method in brief: as §1
row,Binder,SPOT peptide array binding signal intensity
1,DLPLPDLPPEPPTEL,≤ 0

# Target: SpSla1-D1-D2
# Experiment: as above
# Method in brief: as §1
row,Binder,SPOT peptide array binding signal intensity
1,DLPLPDLPPEPPTEL,≤ 0

# Target: SpSla1-D3
# Experiment: as above
# Method in brief: as §1
row,Binder,SPOT peptide array binding signal intensity
1,DLPLPDLPPEPPTEL,≤ 0
